Results: PubChem BioAssay (NCATS)
Where “and” joins values, the source holds several entries; their conditions need not be identical. Equal values may be shown once. Inconclusive results are not listed. Where a structure was tested more than once in an assay, its records may differ in their call. Values without a mark were called inactive. Calls of active or inactive are those of the source. Calls come from the whole dose curve; as a rule, active = well fitted inhibition curve with a large enough effect; inconclusive = small, poorly fitted or top-dose-only effect; inactive = flat fitted curve, though single readings scatter.

What was measured:
TAB109 = test: qHTS profiling for inhibitors of Plasmodium falciparum proliferation (AID 504749); note: potency is the fitted concentration of half-maximal effect; settings: P. falciparum in erythrocytes, SYBR Green DNA, 72 h; series mostly up to 28.7 µM
In short: (§1)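 Quantitative HTS: compounds pinned into medium, infected erythrocytes added (0.3% parasitemia, 2.5% hematocrit), 72 h culture at 37 C under 5% CO2. Saponin/Triton lysis with SYBR Green I, overnight RT, then fluorescence read.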

TAB113 = test: as above; settings: P. falciparum in erythrocytes, SYBR Green DNA, 72 h; series mostly up to 28.7 µM
In short: as §1

TAB165 = test: as above; settings: P. falciparum in erythrocytes, SYBR Green DNA, 72 h; series mostly up to 28.7 µM
In short: as §1

CRL-7250 = normal cell line; test: Cytotoxic Profiling of Annotated Libraries Using Quantitative High-Throughput Screening (AID 1296008); settings: Five cell lines viability, CellTiter-Glo ATP luminescence, 48-72 h; max response: stronger effect = lower value; note: potency is the fitted concentration of half-maximal effect; for max response: % is set by controls: 0 for no effect and ±100 for the full control effect
In short: (§2)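 Compounds were pin-transferred onto cells and incubated 48 or 72 hr at 37 degree Celsius, 95% humidity. CellTiter-Glo was added, plates sat 10 min at room temperature, then ATP-coupled luminescence was imaged as the viability read-out.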

HEK293 = test: as above; settings: Five cell lines viability, CellTiter-Glo ATP luminescence, 48-72 h; max response: stronger effect = lower value
In short: as §2

HaCat [1] = test: as above; settings: Five cell lines viability, CellTiter-Glo ATP luminescence, 48-72 h; max response: stronger effect = lower value
In short: as §2

KB-3-1 = test: as above; settings: Five cell lines viability, CellTiter-Glo ATP luminescence, 48-72 h; max response: stronger effect = lower value
In short: as §2

NIH3T3 = test: as above; settings: Five cell lines viability, CellTiter-Glo ATP luminescence, 48-72 h; max response: stronger effect = lower value
In short: as §2

HACAT [2] = test: qHTS assay to identify novel small-molecules to repurpose for Merkel cell carcinoma treatment (AID 1296009); settings: MCC and control cell lines, CellTiter-Glo viability, 72 h; at 44.8 µM (top of the series) unless noted
In short: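 Viability readout: ATP luminescence (CellTiter-Glo) after 72 hr drug exposure at 37 degree celsius. Dose-response format was 8 points for NPC and 11 points for MIPE; data normalized to in-plate controls.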

W2 = test: qHTS profiling for inhibitors of Plasmodium falciparum proliferation (AID 504749); note: potency is the fitted concentration of half-maximal effect; settings: P. falciparum in erythrocytes, SYBR Green DNA, 72 h; series mostly up to 28.7 µM
In short: as §1
Note: nearly all actives have a fitted effect of over 60% in size.

Row | Structure (SMILES) | Potency (TAB109) | Potency (TAB113) | Potency (TAB165) | max response (CRL-7250) | outcome (CRL-7250) | max response (HEK293) | max response (HaCat [1]) | outcome (HaCat [1]) | max response (KB-3-1) | max response (NIH3T3) | outcome (HACAT [2]) | Potency (W2) | outcome (KB-3-1) | outcome (NIH3T3) | outcome (HEK293) | Potency (HEK293) | Potency (CRL-7250) | Potency (KB-3-1)
1 | CC(=O)NC(Cc1ccccc1)C(=O)O (stereo not given) | inactive | inactive | inactive | 2.75% | inactive | 1.21% and -5.41% | -9.27% | inactive | 1.12% and 4.36% | 0.258% and -10.1% | inactive [at 92 µM] |  |  |  |  |  |  | 
2 | CCCCN1CCCC[C@H]1C(=O)Nc1c(C)cccc1C | inactive | inactive | inactive | 2.72% and -2.26% |  | -17.3% and -9.85% | -56.1% |  | 2.43% | -0.105% and -0.406% |  | 6.75 µM (active) | inactive |  |  |  |  | 
3 | CCOC(CN1CCN(CC(C)C(=O)c2ccccc2)CC1)c1ccccc1 (stereo not given) |  |  |  | -5.72% |  | -4.15% | -8.79% | inactive | 0.981% and -11.3% | -6.68% | inactive [at 17.4 µM] | 10.7 µM (active) |  | inactive |  |  |  | 
4 | COc1ccc2cc1Oc1cc3c(cc1OC)CC[N+](C)(C)[C@H]3Cc1ccc(cc1)Oc1c(OC)c(OC)cc3c1[C@@H](C2)[N+](C)(C)CC3 |  |  |  |  | inactive |  | 0.882% |  | 0.968% |  |  |  |  | inactive | inactive |  |  | 
5 | CCOc1ccc2ccccc2c1C(=O)N[C@@H]1C(=O)N2[C@@H]1SC(C)(C)[C@@H]2C(=O)O | inactive | inactive | inactive |  | inactive | 0.937% | 4.96% | inactive | -11.5% and -0.445% | -3.18% and 1.59% | inactive |  |  |  | inactive |  |  | 
6 | Cc1cc(C(C#N)c2ccc(Cl)cc2)c(Cl)cc1NC(=O)c1cc(I)cc(I)c1O (stereo not given) | inactive | inactive | inactive | -2.5% | inactive | -12.9% | -17.7% | inactive |  | -5.52% | inactive |  | inactive | inactive |  | 23.7 µM (active) |  | 
7 | O=c1[nH]cnc2c1ncn2[C@@H]1O[C@H](CO)[C@@H](O)[C@H]1O |  |  |  | -10.1% and -4.73% |  | 3.98% |  | inactive | 7.98% | 0.16% | inactive |  | inactive | inactive | inactive |  |  | 
8 | Cc1cc(N)c2ccccc2[n+]1CCCCCCCCCC[n+]1c(C)cc(N)c2ccccc21 | 4.47 µM (active) | 0.126 µM (active) | 0.1 µM (active) |  |  |  | -1.45% |  | -23.8% | -20.7% |  | 0.102 µM (active) |  |  |  | 1.3 µM (active) | 14.6 µM (active) | 9.2 µM (active)
9 | CN1CCC[C@@H]1Cc1c[nH]c2ccc(CCS(=O)(=O)c3ccccc3)cc12 |  | inactive |  |  | inactive | -1.58% |  | inactive | -5.28% | -4.41% | inactive | 4.78 µM (active) | inactive | inactive | inactive |  |  | 
10 | CC1(C)S[C@@H]2[C@H](NC(=O)Cc3ccccc3)C(=O)N2[C@H]1C(=O)O (tested in a mixture with another compound) |  |  |  |  | inactive |  | -1.15% |  | 9.18% |  |  |  |  | inactive | inactive |  |  | 
11 | C[C@@H]1C[C@H]2[C@@H]3C[C@H](F)C4=CC(=O)C=C[C@]4(C)[C@@]3(F)[C@@H](O)C[C@]2(C)[C@@]1(O)C(=O)CO |  |  |  | -4.29% | inactive | -7.17% | -8.88% and 2.84% |  |  | -2.74% and -3.01% |  |  |  |  | inactive |  |  | 
12 | Cn1c(=O)c2c(ncn2CC2OCCO2)n(C)c1=O | inactive | inactive | inactive | -4.54% and 1.94% |  |  | -3.76% | inactive | 6.93% and 8.78% | 0.911% | inactive | inactive |  | inactive | inactive |  |  | 
13 | CC1=C(CC(=O)O)c2cc(F)ccc2/C1=C\c1ccc(S(C)(=O)=O)cc1 |  |  |  | -16.5% |  | -17.6% | -12.4% |  | -9.19% | -5.99% |  |  |  |  |  |  |  | 
14 | CNC(=O)Oc1ccc2c(c1)[C@]1(C)CCN(C)[C@@H]1N2C | 2.24 µM (active) |  | 1.58 µM (active) |  | inactive |  | -0.257% | inactive | -5.47% | -4.44% | inactive | 1.51 µM (active) | inactive | inactive | inactive |  |  | 
15 | CC(C(O)c1ccc(O)cc1)N1CCC(Cc2ccccc2)CC1 (stereo not given) |  |  | 8.91 µM (active) | -1.07% | inactive |  | -22.6% | inactive | -5.14% | -2.06% and 3.27% | inactive [at 17.4 µM] | 4.26 µM (active) | inactive |  |  |  |  | 
16 | CCCCC/C(C=O)=C\c1ccccc1 |  |  |  | -6.23% |  |  | 1.14% |  | -6.5% |  |  |  |  | inactive | inactive |  |  | 

Row | Structure (SMILES) | Potency (TAB109) | Potency (TAB113) | Potency (TAB165) | max response (CRL-7250) | outcome (CRL-7250) | max response (HEK293) | max response (HaCat [1]) | outcome (HaCat [1]) | max response (KB-3-1) | max response (NIH3T3) | outcome (HACAT [2]) | Potency (W2) | outcome (KB-3-1) | outcome (NIH3T3) | outcome (HEK293) | Potency (HEK293) | Potency (CRL-7250) | Potency (KB-3-1)
17 | C[C@]12CC[C@@H]3c4ccc(O)cc4CC[C@H]3[C@@H]1CCC2=O |  |  |  |  | inactive |  | 3.4% |  | 23.7% | 0.542% |  |  |  |  | inactive |  |  | 
18 | CC(C)(C)C(=O)C(Oc1ccc(Cl)cc1)n1ccnc1 (stereo not given) | 10 µM (active) | 10 µM (active) | 7.08 µM (active) | -7.22% | inactive |  | -9.75% | inactive | -11% and -12.3% | -7.83% | inactive | 6.01 µM (active) |  | inactive | inactive |  |  | 
19 | O=C(CCCN1CCN(c2ccccn2)CC1)c1ccc(F)cc1 | inactive | inactive | inactive | -29% | inactive | -14.9% | -5.51% and 4.13% |  |  | -7% and 0.386% |  | inactive |  |  |  |  |  | 
20 | CCCCOc1cc(C(=O)OCCN(CC)CC)ccc1N | inactive | inactive | inactive | -0.166% | inactive | -17.2% and -4.15% | 1.81% | inactive | 6.85% |  | inactive | inactive |  | inactive |  |  |  | 4.95 µM (active)
21 | CO/N=C(\C(=O)N[C@@H]1C(=O)N2C(C(=O)O)=C(CSc3nc(=O)c(O)nn3C)CS[C@H]12)c1csc(N)n1 |  |  |  | 1.86% |  |  | -21.1% |  | -0.48% |  |  |  |  | inactive | inactive |  |  | 
22 | CN1CCOC(c2ccccc2)c2ccccc2C1 (stereo not given) |  |  |  | 2.8% | inactive | -2.69% | -15.1% and -5.19% |  | -9.99% and 4.82% | 2.98% |  |  |  | inactive | inactive |  |  | 
23 | CC(C)(C(=O)O)c1ccc(C(O)CCCN2CCC(C(O)(c3ccccc3)c3ccccc3)CC2)cc1 (stereo not given) |  |  |  | -9.99% | inactive | 4.11% |  | inactive |  |  | inactive |  |  | inactive | inactive |  |  | 
24 | CCCCc1ncc(/C=C(\Cc2cccs2)C(=O)O)n1Cc1ccc(C(=O)O)cc1 | inactive | inactive | inactive | 0.696% | inactive | 1.61% and 1.3% | -8.96% |  |  | -1.7% |  | inactive |  |  |  |  |  | 
25 | COc1ccc(Cl)cc1C(=O)NCCc1ccc(S(=O)(=O)NC(=O)NC2CCCCC2)cc1 | inactive | inactive | inactive | -1.35% and -10.9% |  | -12.8% | 2.84% and -12.6% |  | -9.53% | -5.68% and -4.29% |  |  | inactive |  | inactive |  |  | 
26 | COc1ccc2[nH]c(S(=O)Cc3ncc(C)c(OC)c3C)nc2n1 (stereo not given) | 8.91 µM (active) | 8.91 µM (active) | 7.94 µM (active) |  | inactive |  | -5.32% | inactive |  | 3.86% | inactive | 9.53 µM (active) |  | inactive | inactive |  |  | 
27 | CC(COc1ccccc1)NC(C)C(O)c1ccc(O)cc1 (stereo not given) |  |  |  | -14.7% |  |  | -5.97% |  | 15.9% |  |  |  |  | inactive | inactive |  |  | 
28 | CCOC(=O)[C@H](CCc1ccccc1)N[C@@H](C)C(=O)N1C(=O)N(C)C[C@H]1C(=O)O | inactive | inactive | inactive | 1.6% | inactive | -1.24% | 0.859% | inactive | 5.5% and 4.49% | 4.99% | inactive | inactive |  | inactive | inactive |  |  | 
29 | c1ccc(CN(CC2=NCCN2)c2ccccc2)cc1 |  |  |  | 3.95% and 1.52% |  | 0.31% and -21.2% | 4.83% | inactive |  | 2.96% | inactive | 7.57 µM (active) |  | inactive |  |  |  | 
30 | CCN(CC)CCNC(=O)c1cc(Cl)c(N)cc1OC | inactive | inactive | inactive | 0.565% |  | -1.38% | 1.24% | inactive | 7.45% | -2.52% | inactive | inactive | inactive | inactive | inactive |  |  | 
31 | Cc1cc2nc3c(=O)[nH]c(=O)nc-3n(C[C@H](O)[C@H](O)[C@H](O)CO)c2cc1C |  |  |  |  | inactive | -5.47% | -19.1% |  | -1.52% and 0.485% | 4.08% |  |  |  |  |  |  |  | 
